# Inconclusive results are not listed. The source made the active and inactive calls. Unless noted, the call rests on the fitted dose curve; in most records, active means well fitted curve in the direction sought with a large enough effect; inconclusive means small, poorly fitted or top-dose-only effect, or another doubt; inactive means no such curve, though single readings can be large; an effect the other way counts as inactive or inconclusive.
# How the values were obtained:
# [1] = Quantitative High-Throughput drug screen in 47 multiple myeloma cell lines against the NCATS MIPE library collection: PE2_PLB cell viability assay (AID 1919869); further: nearly all actives have a fitted effect of over 35% in size; further: potency means the concentration at half of the fitted maximal effect
# Summary of the method: (§1)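 ATP-based luminescence (CellTiter-Glo, 5 min RT incubation) quantified surviving cells following two days' treatment with MIPE 4.0 agents at 37 °C, 5% CO2.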
# [2] = Quantitative High-Throughput drug screen in 47 multiple myeloma cell lines against the NCATS MIPE library collection: PCM6_Riken cell viability assay (AID 1919870); further: nearly all actives have a fitted effect of over 30% in size; further: potency means the concentration at half of the fitted maximal effect
# Summary of the method: as §1
# [3] = Quantitative High-Throughput drug screen in 47 multiple myeloma cell lines against the NCATS MIPE library collection: RPMI8226_ATCC cell viability assay (AID 1919871); further: nearly all actives have a fitted effect of over 30% in size; further: potency means the concentration at half of the fitted maximal effect
# Summary of the method: as §1
# [4] = Quantitative High-Throughput drug screen in 47 multiple myeloma cell lines against the NCATS MIPE library collection: OPM2_DSMZ cell viability assay (AID 1919872); further: nearly all actives have a fitted effect of over 30% in size; further: potency means the concentration at half of the fitted maximal effect
# Summary of the method: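 Luminescent ATP measurement with CellTiter-Glo gives viability, scaled between DMSO-only wells (100%) and media-only wells (0%). Cells, 500 per well, faced library compounds for 48 hours at 37C.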
# [5] = Quantitative High-Throughput drug screen in 47 multiple myeloma cell lines against the NCATS MIPE library collection: KMS28BM_JCRB cell viability assay (AID 1919874); further: nearly all actives have a fitted effect of over 35% in size; further: potency means the concentration at half of the fitted maximal effect
# Summary of the method: as §1
# [6] = qHTS drug screen for cell cycle checkpoint inhibitors in PARPi-resistant BRCA-mutant ovarian cancer cell lines. (AID 1963452; calls by dose curve); conditions: PEO1/OlaR viability, CellTiter-Glo luminescence, 96 h, stronger effect = lower value
# Summary of the method: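 PEO1, PEO4 and PEO1/OlaR ovarian cancer cells, 600 per well, exposed 96 h at 37C to a dilution series. Viability read by CellTiter-Glo luminescence, normalized to DMSO and empty wells; activity summarized as Z-AUC.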
# [7] = Quantitative High-Throughput drug screen in 47 multiple myeloma cell lines against the NCATS MIPE library collection: KMS11_JCRBsus cell viability assay (AID 1919873); further: nearly all actives have a fitted effect of over 50% in size; further: potency means the concentration at half of the fitted maximal effect
# Summary of the method: as §1
# [8] = qHTS for identification of novel therapeutic agents for treatment of microphthalmiaassociated transcription factor (MiT) renal cell carcinoma (RCC) (AID 1963991); conditions: CellTiter-Glo, 48 h, stronger effect = lower value;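 further: curves scaled with 100% = DMSO viability and 0% = empty wells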
# Summary of the method: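 UOK109/UOK124/UOK145 (TFE3 fusions, three partners); 500 cells/well; MIPE v4.0, 1912 cpds, 11 conc.; 48 h, 37 C; CellTiter-Glo, 15 min RT; lum. Norm.: DMSO 100%, empty 0%.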
# [9] = qHTS profiling for inhibitors of Plasmodium falciparum proliferation (AID 504749);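 further: 0% = DMSO vehicle and full inhibition = artemisinin control; nearly all actives have a fitted effect of over 60% in size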; conditions: P. falciparum in erythrocytes, SYBR Green DNA, 72 h
# Summary of the method: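 In a 72 h erythrocytic culture (37 C, humidified, 5% CO2) at 2.5% hematocrit and 0.3% starting parasitemia, compounds were tested; SYBR Green I in detergent lysis buffer stained parasite DNA overnight.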
# [10] = measured here: PEO1 parental Z-AUC
# [11] = TFE3-RCC UOK109 viability, measured here: UOK109 Z-AUC
# [12] = TFE3-RCC viability, measured here: UOK124 Z-AUC
# [13] = TFE3-RCC viability, measured here: UOK145 Z-AUC
# [14] = at 28.7 µM (top of the series), parasite line A
# [15] = at 28.7 µM (top of the series), parasite line B
SMILES,Potency [1],Potency [2],Potency [3],Potency [4],Potency [5],Z-AUC [6],"Z-AUC [6, 10]",Z-AUC ([6]; measured here: PEO4 Z-AUC),Potency [7],"z-score [8, 11]","z-score [8, 12]","z-score [8, 13]","activity, negative = inhibition ([9]; at 12.8 µM (top of the series), parasite line A)","activity, negative = inhibition ([9]; at 12.8 µM (top of the series), parasite line B)","activity, negative = inhibition [9, 14]","activity, negative = inhibition [9, 15]"
Cn1cnc([N+](=O)[O-])c1Sc1ncnc2nc[nH]c12,14.8 µM (active),11.8 µM (active),0.935 µM (active),0.833 µM (active),5.9 µM (active),-0.621 (inactive),-1.27,-1.41,,,,,,,,
NC(=O)C1CCCc2c1[nH]c1ccc(Cl)cc21 (stereo unspecified),16.6 µM (active),16.6 µM (active),inactive,inactive,,-0.722 (inactive),0.489,-0.557,inactive,0.0433,0.823,0.151,,,,
Nc1nc2c(ncn2COCCO)c(=O)[nH]1,inactive,23.5 µM (active),inactive,inactive,,-0.761 (inactive),-0.588,-0.538,inactive,0.456,1.73,0.51,8.65% (inactive),-5.76% (inactive),,
CN(C)c1ccc(Nc2nc(N)n(C(=O)c3c(F)cccc3F)n2)cc1,5.9 µM (active),13.2 µM (active),inactive,,,0.994 (inactive),0.58,0.398,,,,,,,,
CC(C)OC(=O)C1=CN(C(=O)c2ccc(F)c(F)c2)CC(C)(C)c2c1[nH]c1ccccc21,inactive,inactive,inactive,inactive,,-0.655 (inactive),1.12,0.385,inactive,0.178,0.0335,-0.0962,,,,
O=C(c1cc(Cc2n[nH]c(=O)c3ccccc23)ccc1F)N1CCN(C(=O)C2CC2)CC1,18.7 µM (active),11.8 µM (active),inactive,inactive,inactive,,,,,,,,,,,
O=C(C=Cc1ccc(/C=C/C(=O)Nc2ccc(C3=NCCN3)cc2)cc1)Nc1ccc(C2=NCCN2)cc1,inactive,inactive,inactive,0.662 µM (active),inactive,,,,inactive,0.251,0.767,0.309,,,,
Cc1cc2c(C(C)C)c(O)c(O)c(C=O)c2c(O)c1-c1c(C)cc2c(C(C)C)c(O)c(O)c(C=O)c2c1O,5.9 µM (active),6.62 µM (active),20.9 µM (active),18.7 µM (active),10.5 µM (active),1.05 (inactive),0.604,0.413,5.9 µM (active),,,,,,,
COCC(=O)NCC=Cc1ccc2ncnc(Nc3ccc(Oc4ccc(C)nc4)c(C)c3)c2c1,16.6 µM (active),20.9 µM (active),16.6 µM (active),,29.6 µM (active),,,,18.7 µM (active),,,,,,,
COc1c(Cl)cc2c([nH]c3cnccc32)c1NC(=O)c1cccnc1C,3.32 µM (active),1.66 µM (active),inactive,inactive,26.4 µM (active),1.1 (inactive),0.859,0.857,23.5 µM (active),,,,,,,
COc1cc(Oc2ccnc3cc(OC)c(OC)cc23)ccc1NC(=O)NC(C)c1nccs1 (stereo unspecified),23.5 µM (active),13.2 µM (active),16.6 µM (active),,9.35 µM (active),-0.894 (inactive),-0.402,-0.764,18.7 µM (active),,,,,,,
COc1ccc(-c2oc3cc(OC)ccc3c2C(=O)c2ccc(C#N)cc2)cc1,inactive,5.26 µM (active),inactive,inactive,,,,,inactive,,,,,,,
Cc1cn[nH]c1,4.69 µM (active),0.0833 µM (active),0.118 µM (active),4.18 µM (active),0.0469 µM (active),1.01 (inactive),0.488,0.423,0.166 µM (active),,,,,,7.67% (inactive),14.9% (inactive)
COc1ccc([C@@H]2CC(=O)c3c(O)cc(O[C@@H]4O[C@H](CO[C@@H]5O[C@@H](C)[C@H](O)[C@@H](O)[C@@H]5O)[C@@H](O)[C@H](O)[C@@H]4O)cc3O2)cc1O,inactive,inactive,inactive,inactive,inactive,,,,inactive,,,,,,,
CCc1cc(Nc2nccc(-c3c(-c4ccc(OC)c(C(=O)Nc5c(F)cccc5F)c4)nc4ccccn34)n2)c(OC)cc1N1CCC(N2CCN(S(C)(=O)=O)CC2)CC1,5.26 µM (active),inactive,20.9 µM (active),,,-0.4 (inactive),-0.657,-0.933,,,,,,,,
Cc1[nH]c(=O)c(C#N)cc1-c1ccc2nccn2c1,inactive,2.64 µM (active),inactive,inactive,inactive,-0.546 (inactive),-0.575,-0.131,inactive,,,,,,5.44% (inactive),15.3% (inactive)
CCOc1cc(N2CCC(O)CC2)ccc1Nc1ncc2c(n1)N(C)c1ccccc1C(=O)N2C,3.72 µM (active),14.8 µM (active),20.9 µM (active),13.2 µM (active),4.69 µM (active),-0.264 (inactive),0.271,0.379,3.32 µM (active),,,,,,,
OCCn1cc(-c2cnc3nnn(Cc4ccc5ncccc5c4)c3n2)cn1,inactive,inactive,inactive,,inactive,,,,inactive,0.421,0.338,0.859,,,,
CCOC(=O)C1=C[C@]2(CC)CCCN3CCc4c(n1c1ccccc41)[C@@H]32,9.35 µM (active),8.33 µM (active),14.8 µM (active),26.4 µM (active),8.33 µM (active),,,,8.33 µM (active),,,,,,,

# Source: PubChem BioAssay (NCATS)
